Compounds with a hit are over-represented: about 3.2% of the library has one in this group of screens.
LASV entry inh: inhibitors of Lassa virus binding or cell entry; Potency, µM (series often up to 37.9 µM), for inactives: at the highest dose activity change, negative = inhibition, actives largely listed as inhibitors; AID 540256; 300,000 tested, 1.2% active; Lassa virus pseudotype entry inhibition, cell reporter; calls by dose curve; tested in HEK293 cells; also: nearly all actives have a fitted effect of over 50% in size
Marburg entry inh: inhibitors of Marburg virus binding or cell entry; Marburg virus pseudotyped entry inhibition, cell reporter; Potency, µM (top dose mostly 37.8 µM), inactives show top-dose activity change, negative = inhibition, usual class: inhibitors; 300,000 tested, 1.8% active; AID 540276; calls by dose curve; tested in HEK293 cells
FMDV antiviral: foot and mouth disease virus antiviral activity | 410,000 tested, 1.2% active | FMDV antiviral cell-based qHTS | Potency, µM (top dose mostly 57.9 µM), for the others: at the highest dose activity change, negative = inhibition, actives largely listed as inhibitors; calls by dose curve; tested in HEK293T cells; also: read-out not given here; nearly all actives have a fitted effect of over 45% in size
Vaccinia mCherry: inhibitors of vaccinia virus infection (mCherry reporter signal); Vaccinia virus mCherry reporter infection, fluorescence; Potency, µM (top dose mostly 36.5 µM), for inactives: top-dose activity change, negative = inhibition, hits mostly inhibitors; 310,000 tested, 0.63% active; calls by dose curve; tested in A549 cells; also: nearly all actives have a fitted effect of over 35% in size
Vaccinia Venus: inhibitors of vaccinia virus (Venus reporter) | Vaccinia virus Venus reporter expression, fluorescence | Potency, µM (titrated, usually from 36.5 µM), inactives show top-dose activity change, negative = inhibition, most hits filed as inhibitors | 330,000 tested, 0.46% active | AID 720580; calls by dose curve; tested in A549 cells; also: nearly all actives have a fitted effect of over 30% in size
Active calls of the source: *; i = inactive; ? = inconclusive; . = no result given; ! = repeats disagree; [ ] = remark or other dose. % is scaled to controls: 0 for no effect and ±100 for the full control effect; potency is read from the fitted curve at half-maximal effect.

SMILES	LASV entry inh	Marburg entry inh	FMDV antiviral	Vaccinia mCherry	Vaccinia Venus
COC(=O)C1=C(C(=O)OC)[C@@H]2N(C)c3ccc(OC)cc3[C@@]23C[C@@H](C(=O)OC)N(C(=O)c2ccc(Br)cc2)C3=N1	.	.	?	?	11µM*
COc1ncc2nc(-c3ccccc3)c(=O)n(CCC#N)c2n1	.	.	6%	.	.
COc1cccc([C@H]2NC(=O)C[C@@H]3C[C@@H](C)[C@@H](c4cccc(OC)c4)N3C(=O)C=CC[C@@H]2C)c1	?	8%[14.2 µM]	.	.	.
CCC(=O)OCCNc1cc(Sc2nc3ccccc3s2)c2nonc2c1[N+](=O)[O-]	?	?	25µM*	.	.
O=C(c1ccc(S(=O)(=O)Cc2ccccc2Cl)c([N+](=O)[O-])c1)N1CCN(c2ccccn2)CC1	-4%	?	16µM*	?	-21%
CCN(CC)CCOc1ccc(Br)cc1	1%	3%	.	i	-6%
CCOc1ccc(NC(=S)NC23CC4CC(CC(C4)C2)C3)cc1	.	.	-2%	.	.
NNC(=O)/C(=N/Nc1ccccc1)S(=O)(=O)c1ccc(Cl)cc1	16µM*	?	-22%	?	-29%
C[C@H]1CCC[C@H](O)CCCCCc2cc(O)cc(O)c2C(=O)O1	.	-1%	11µM*	-23%	?
CCn1c(SCC(=O)N/N=C/c2ccc(C)s2)nc2ccccc21	-19%	2.6µM*	8%	?	-22%
COC(=O)C1=C(C(=O)OC)C(C(=O)OC)C(C(=O)OC)C(C(=O)OC)(C(=O)OC)C(C(=O)OC)=C1C(=O)OC (stereo not given)	?	?	40µM*	?	?
CNC(=O)c1nnsc1S(=O)(=O)c1ccc(Cl)cc1	?	2.8µM*	?	?	?
CC[C@]1(c2cccc(C)c2)C(=O)N(C(=O)OC)N1C(=O)OC	.	.	?	11µM*	?
Cc1ccc(S(=O)(=O)N(CCCO)CC(O)CON=C2c3ccccc3-c3ccccc32)cc1 (stereo not given)	?	?	35µM*	-22%	-8%
CC(C)(C)C(=O)N1CCN(c2ccc(NC(=O)c3ccc4c(c3)OCCO4)cc2)CC1	?	?	32µM*	-22%	-14%
CC1CCC(C(C)C)C(OCC(O)CNC(C)c2ccccc2)C1 (stereo not given)	?	?	?	10µM*	10µM*
Cc1ccc(-n2ncc3c(N4CCCCCC4)ncnc32)cc1	?	.	20µM*	-8%	6%
CC(C)CNC(=S)NNC(=O)c1csc2c1CCCC2	-12%	13%	69%	-25%	-22%
Cc1cnc(SCC2CCCO2)nc1C1CCCN(C(=O)c2ccc(S(N)(=O)=O)cc2)C1 (stereo not given)	.	.	5%	-15%	0%
N#C/C(=C\c1ccc(Oc2ccc(C(F)(F)F)cc2[N+](=O)[O-])cc1)c1nc2ccccc2[nH]1	?	?	25µM*	.	-16%
CCCOc1ccc(CC2CCC(=O)NC2=O)cc1 (stereo not given)	.	.	11µM*	.	.
CCOC(=O)c1nnn(-c2nonc2-n2cccc2)c1CN1CCC(C)CC1	?	?	-28%	-2%	3%
C[C@H](CO)N1C[C@H](C)[C@@H](CN(C)S(=O)(=O)c2cccs2)Oc2c(NC(=O)CCC(F)(F)F)cccc2C1=O	.	.	9%	?	-12%
CN1CCN(c2oc(-c3ccc(OCc4ccc(Cl)cc4)cc3)nc2C#N)CC1	.	.	.	-14%	-14%
CCCCC(=O)/C=C/n1c2c(oc1=S)CCCC2	.	18µM*	.	.	.
SMILES	LASV entry inh	Marburg entry inh	FMDV antiviral	Vaccinia mCherry	Vaccinia Venus
N#CC(C#N)=C1C=CC=CN1/C(=C\c1ccco1)C(=O)c1ccc(Br)cc1	?	6.3µM*	10µM*	?	?
CO[C@H]1[C@H](NC(=O)c2cccs2)c2ccccc2C12CCN(Cc1cccn1-c1ccccn1)CC2	.	.	-15%	-15%	-4%
CCOc1ccc(NC(=O)CSC2=C(C#N)[C@H](c3ccc4c(c3)OCO4)CC(=O)N2)cc1	.	5%[46.1 µM]	.	.	.
Cc1ncc2c(c1CNS(=O)(=O)N(C)C)CCN(C(=O)c1ccc(-c3ccc(F)cc3)cc1)C2	.	.	-18%	-9%	2%
COc1ccc(CNC(=O)CSc2nnc3c(n2)[nH]c2ccc(OC)cc23)cc1	.	?	11%	9%	-1%
C[C@@H]1CN([C@@H](C)CO)C(=O)CCCn2nncc2CO[C@H]1CN(C)Cc1ccc2cccnc2c1	.	.	-20%	?	-19%
CNc1ccc(C=O)cc1Cl	.	.	.	-9%	-6%
Cc1c(C(=O)Nc2ccccc2F)sc2ncnc(N(C)C3CCCCC3)c12	-8%[46.1 µM]	.	-16%	2%	-8%
CCOc1cc(C)c(S(=O)(=O)Nc2ccc3cn[nH]c3c2)cc1C	-20%	?	.	-27%	?
Cc1ccccc1Cn1cnc2c(cnn2C(C)(C)C)c1=O	?	-5%	0%	.	-19%
COc1ccccc1-c1cc(C(=O)N/N=C/c2sccc2C)c2ccccc2n1	?	13µM*	?	.	-9%
O=C([C@@H]1C[C@@H](Sc2nc3ccccc3[nH]2)CN1CC1CCCCC1)N1CCOCC1	.	.	12%	-7%	-7%
Cc1cc(C)c(S(=O)(=O)N2CCCCC2CCNC(=O)C(=O)NC2CC2)c(C)c1 (stereo not given)	0.89µM*	?	-16%	?	24%
COc1ccc(C(=O)N2CCN(Cc3ccccc3)CC2)cc1[N+](=O)[O-]	.	.	-26%	.	.
Cc1ccc2nc(N=C(N)N)nc(C)c2c1	-13%	?	?	i	-20%
O=C(/C=C/c1ccc(Cl)cc1)Nc1cc(S(=O)(=O)N2CCOCC2)ccc1N1CCOCC1	4.5µM*	?	-16%	?	?
COc1ccc2c(c1)OC(C)CN(CCNC(=O)c1ccc(-n3cccn3)cc1)C2 (stereo not given)	.	.	0%	-26%	-11%
C=Nc1ccc(/C=C/c2ccnc3ccccc23)cc1	.	.	.	-23%	-26%
COCCNc1nc(NCc2ccc(NC(C)=O)cc2)c2sc(-c3ccccc3)cc2n1	.	.	-7%	?	11µM*
Cc1cccc(N(CC(=O)NC2CCCCC2)C(=O)c2csnn2)c1	?	11%[46.1 µM]	30%	-22%	0%
CCCC(=O)NC(c1ccco1)c1cc(Cl)c2cccnc2c1O (stereo not given)	?	?	-4%	?	?
CCCCN(CC)CCCNC(=O)c1cc2c(=O)[nH]c3ccccc3c2n1C	0%[46.1 µM]	?	-12%	3%	0%
COc1ccc(CN(CCC(c2ccc(F)cc2)C2CCOC(C)(C)C2)C(=O)c2ccco2)cc1 (stereo not given)	?	7.9µM*!	?	-15%	-14%
CC1(C)O[C@@H](C(O)(c2cc(C(F)(F)F)cc(C(F)(F)F)c2)c2cc(C(F)(F)F)cc(C(F)(F)F)c2)[C@H](C(O)(c2cc(C(F)(F)F)cc(C(F)(F)F)c2)c2cc(C(F)(F)F)cc(C(F)(F)F)c2)O1	.	-9%[14.2 µM]	.	.	.
CC(C)(C)[S+](=O)([O-])/C(C#N)=C/NC1=NCCCC1	.	-11%[46.1 µM]	.	.	.
COC(=O)C1=C(C)N(Cc2ccco2)C(=O)NC1c1ccc(Br)cc1 (stereo not given)	3%[14.3 µM]	?	.	.	.
